Structures are written as SMILES. The campaign covered roughly 100,000 compounds. About 770 (0.77%) were called active. This is one part of a sample in which actives are shown more often than they occur. Cut-off read from the data, not from the text of the source: active = inhibition above about 50%; inactive = the rest.

The source of these data is PubChem BioAssay AID372 (MTDP, 2006).

In the assay the target is Gag-Pol polyprotein (Human immunodeficiency virus type 1 group M subtype B (isolate HXB2)) (UniProt P04585). Kind of assay: RNase H inhibition, HIV 1 Gag Pol polyprotein, FRET biochemical assay, screening (AID 372). As to conditions: HIV-1 RT RNase H, FRET RNA/DNA substrate fluorescence; at 10 µM; stronger effect = higher value.
Broadly, the inhibition is the relative decrease from the control value, in per cent. `CCOC(=O)c1c2c(n(C)c1C)C=C(Br)C(=O)C2=O`: the inhibition is 4% (inactive). For the compound `Oc1c(C=Nc2ccccc2)sc2ccccc12`, the inhibition was 4% (inactive).

For the compound `Cc1ccc(NC(=O)c2c(NC(=O)C(F)(F)F)sc3c2CCCCC3)c(C)c1`, the inhibition was 23% (inactive). Next, `CCOC(=O)c1ccc(Nc2cc(-c3ccccc3)ncn2)cc1`: 18% (inactive); `CC(C)COc1ccc(C(=O)Nc2ccc3oc(-c4ccncc4)nc3c2)cc1`: 1% (inactive). Turning to `CCCCCCCNC1CC(=O)N(c2ccc(OCCC)cc2)C1=O` (stereo not given), the inhibition was 6% (inactive). Next, `O=C(/C=C/c1ccc(-c2ccc(Cl)c(Cl)c2)o1)c1ccco1`: 2% (inactive); `Cc1ccc(C)n1-c1cccc2cccnc12`: 67% (active). Next, `Cc1onc(-c2ccccc2Cl)c1C(=O)N1CCN(c2ccc(Cl)cc2[N+](=O)[O-])CC1`: 55% (active); `COC(=O)C1CN(S(=O)(=O)c2ccccc2)CCN1S(=O)(=O)c1ccccc1` (stereo not given): 2% (inactive); `Cc1ccc(/C=C2\SC(=S)N(CCC(=O)Nc3cc(Cl)ccc3O)C2=O)cc1`: 10% (inactive). With `Cc1ccc(N=Cc2c(O)n(Cc3ccccc3)c(=O)[nH]c2=O)cc1` the figure was 46% (inactive); with `CCCCNCCOc1ccccc1OCC`, 12% (inactive).

Turning to `CC(=O)Nc1ccccc1NC(=O)c1cccc(F)c1`, the inhibition is 0% (inactive).

Regarding `O=C(/C=C/c1ccc(-c2ccccc2[N+](=O)[O-])o1)Nc1ccc(-c2nc3cc(Cl)ccc3o2)cc1`, the inhibition was 53% (active). For `C/C(=N\Nc1ccc([N+](=O)[O-])cc1)c1ccc([N+](=O)[O-])o1`, the inhibition was 8% (inactive). With `O=C(N/N=C/c1cc([N+](=O)[O-])ccc1Cl)c1ccc(O)cc1` the figure was 10% (inactive); with `Cc1ccc2nc(-c3ccc(NC(=O)/C=C/c4cccc([N+](=O)[O-])c4)cc3)oc2c1`, 54% (active); with `O=C(Nc1ccc(Cl)c(Cl)c1)OCCOc1ccccc1Cl`, 48% (inactive). Take `O=C(Nc1ccc(-c2cc3ccccc3oc2=O)cc1)c1ccc(Cl)c(Cl)c1`: the inhibition was 0% (inactive).

Consider `CCN1C(=O)C(=Cc2ccc(O)cc2)C(=O)NC1=S`, for which the inhibition is 4% (inactive). For `CC(=O)Nc1ccc(NS(=O)(=O)c2ccc(C)cc2C)cc1`, the inhibition is 2% (inactive). Next, `CCOc1ccc(N(CC(=O)N2CCC(C)CC2)S(=O)(=O)c2ccccc2)cc1`: 8% (inactive); `O=C1NC(=S)N(c2ccc(Cl)cc2)C(=O)/C1=C/c1cccn1-c1ccccc1`: 4% (inactive); `COc1ccc(C(=O)N2CCc3ccccc3C2)cc1`: 15% (inactive).

In the case of `COc1cccc(Nc2c([N+](=O)[O-])c(=O)n(-c3ccccc3)c3ccccc23)c1`, the inhibition was 15% (inactive). Take `CC(NC(=O)/C(C#N)=C/c1ccc(N(C)C)c(Br)c1)c1ccccc1` (stereo not given): the inhibition is 15% (inactive). On to `O=C(N/N=C/c1cc([N+](=O)[O-])ccc1O)c1ccc(O)c(O)c1`, for which the inhibition was 35% (inactive).

For `COc1cc(-c2nc3sc4c(c3c(=O)[nH]2)CCCC4)ccc1OCc1cccc(F)c1`, the inhibition is 56% (active).

For the compound `CCCOc1ncnc2sc3c(c12)CCCC3`, the inhibition is 12% (inactive). With `O=C1c2ccccc2C(=O)N1CCc1nc2ccccc2c(=O)n1-c1ccccn1` the figure was 61% (active). Next, `Cc1ccccc1N1C(=O)NC(=O)/C(=C\c2cccn2-c2ccc(Cl)cc2)C1=O`: 42% (inactive); `O=C(N/N=C/c1cccc(O)c1O)c1cc(O)cc(O)c1`: 86% (active). With `Cc1c(NC(=O)c2cc(Cl)ccc2Cl)cccc1-c1nc2ccccc2s1` the figure was 9% (inactive).

In the case of `CC1=NN(c2nc(-c3ccc(Cl)cc3)cs2)C(=O)/C1=C\c1ccc2c(c1)OCO2`, the inhibition is 57% (active).

In the case of `CC(=O)Nc1cccc(NC(=O)c2cc(Cl)ccc2Cl)c1`, the inhibition was 56% (active). Next, `Cc1cc(C)cc(NCc2ccc3c(c2)OCO3)c1`: 9% (inactive); `CN(C)c1ccc(C(=O)N2CCN(c3ccc(F)cc3)CC2)cc1`: 13% (inactive); `CC(=O)NN1C(=O)/C(=C\c2ccc(I)o2)SC1=S`: 0% (inactive). Next, `O=C(CSc1nnnn1-c1ccccc1)Nc1ccc(C(=O)O)cc1`: 0% (inactive).

For `Cc1cc(-c2ccc(C=C3C(=O)N(C)C(=O)N(C)C3=O)o2)c([N+](=O)[O-])cc1C`, the inhibition is 6% (inactive).

For `O=C(COc1ccc(Br)cc1Cl)Nc1cc(Cl)ccc1Cl`, the inhibition is 8% (inactive). Next, `Cc1ccc(C(=O)Nc2ccc(I)cc2)o1`: 0% (inactive); `O=C(Cn1c(NCCO)nc2ccccc21)c1cccc2ccccc12`: 21% (inactive). With `CCOC(=O)C1=C(C)N=c2s/c(=C\c3cc(Br)c(OC)c(OC)c3)c(=O)n2C1c1ccc(OC)c(OC)c1` (stereo not given) the figure was 18% (inactive); with `COc1ccccc1NC(=O)CCN1C(=O)/C(=C/c2ccc(C)cc2)SC1=S`, 11% (inactive). Next, `CCc1ccccc1NC(=O)c1nn2c(c1Cl)NC(c1ccc(C)cc1)CC2C(F)(F)F` (stereo not given): 9% (inactive).

Consider `COCCCNc1ccc2c3c(nc(=O)n2C)-c2ccccc2C(=O)c13`, for which the inhibition was 50% (active). With `NC(=O)c1ccccc1NC(=O)c1sc2ccccc2c1Cl` the figure was 0% (inactive); with `CCCCOc1ccc(NC(=O)/C=C/c2ccc(OC)c(OC)c2)cc1`, 3% (inactive); with `Cc1ccc2nc(-c3cc(NC(=S)NC(=O)c4cccc(F)c4)ccc3Cl)oc2c1`, 51% (active). Next, `CNC(=O)C(=O)NCCN1CCN(S(=O)(=O)c2ccc([N+](=O)[O-])cc2)CC1`: 0% (inactive). With `CCOC(=O)C(CC)P(=O)(c1ccccc1)c1ccccc1` (stereo not given) the figure was 0% (inactive). With `CCOc1ccc(C(=O)Nc2ccc(CC)cc2)cc1[N+](=O)[O-]`, the inhibition is 9% (inactive). Next, `COc1ccc(OC)c(S(=O)(=O)n2nnc3ccccc32)c1`: 3% (inactive); `O=C1NC(=S)S/C1=C/c1cccc(OCc2ccccc2)c1`: 29% (inactive). Next, `O=[N+]([O-])c1ccc(Cl)c(S(=O)(=O)Nc2ccccn2)c1`: 0% (inactive). With `Cc1ccc(CN2CCN(/N=C\c3ccccc3)CC2)cc1` the figure was 8% (inactive).

In the case of `CCc1c(C)c2ccc(OC)c(C)c2oc1=O`, the inhibition is 8% (inactive). With `COc1ccccc1/C=C(\C#N)C(N)=O` the figure was 0% (inactive); with `COc1ccc(OC)c(N(CC(=O)N/N=C/c2cc(Br)ccc2OC)S(=O)(=O)c2ccccc2)c1`, 2% (inactive). Next, `O=C(O)c1ccccc1C(=O)Nc1ccc2c(c1)C(=O)c1ccccc1C2=O`: 0% (inactive); `CC(=O)n1ccc(C(=O)Nc2ccc(Cl)c(Cl)c2)n1`: 2% (inactive).

Regarding `CC1=C(C(=O)OC2CCCCCC2)C(c2ccccc2I)NC(=O)N1C` (stereo not given), the inhibition was 52% (active). Next, `COc1ccc(OCC(=O)N=Nc2c(O)n(C)c3c(C)cccc23)c(Br)c1`: 4% (inactive). With `Cc1ccc(-c2nc3ccccc3o2)cc1NC(=O)Cc1ccccc1`, the inhibition is 18% (inactive). Next, `CCOc1cc(/C=C2/SC(=S)NC2=O)cc([N+](=O)[O-])c1OCCCOc1ccc(Cl)cc1`: 27% (inactive); `O=C(COc1ccc([N+](=O)[O-])cc1)Nc1ccc2oc(-c3ccc(Br)cc3)nc2c1`: 14% (inactive).

On to `Cc1ccccc1OCCOc1ccc(/C=c2\sc3nc4ccccc4n3c2=O)cc1`, for which the inhibition was 5% (inactive). Next, `CCCCNCCCCCOc1ccccc1C(C)C`: 5% (inactive); `COc1ccc(/C=C/C(=O)Nc2ncc(Cc3ccccc3Cl)s2)cc1`: 54% (active); `N#C/C(=C\c1ccc(O)c(O)c1)c1nc(-c2cccc([N+](=O)[O-])c2)cs1`: 60% (active). Next, `COc1cc(C(=S)N2CCCCC2)cc(Br)c1O`: 37% (inactive); `Cc1ccc(N(CC(=O)N/N=C/c2cccc(Cl)c2)S(=O)(=O)c2ccc(F)cc2)cc1`: 13% (inactive); `COc1ccc2ccccc2c1C=Nc1ccc(C)cc1O`: 27% (inactive). With `COc1ccc(/C=N/N(C)c2cc(C)nc(-c3ccccc3O)n2)cc1OC` the figure was 18% (inactive). For `Cc1cc(OCc2nc(-c3ccc(Cl)cc3Cl)no2)ccc1Br`, the inhibition was 7% (inactive). Next, `CCOc1cc(CN2CCN(c3ccccn3)CC2)ccc1O`: 15% (inactive); `COc1cc(C(=O)N/N=C/c2ccc(OC)c(OC)c2C(=O)O)cc(OC)c1OC`: 0% (inactive); `O=C(Nc1nc(-c2ccc(Cl)cc2)cs1)c1ccc([N+](=O)[O-])cc1`: 51% (active). In the case of `CCC(C(=O)N1c2ccccc2C(C)=CC1(C)C)c1ccccc1` (stereo not given), the inhibition was 50% (active).

As to `O=[N+]([O-])c1ccc(Cl)c(C=Nn2c(-c3ccc(Cl)cc3Cl)n[nH]c2=S)c1`, the inhibition was 16% (inactive). As to `Cc1cccc(N2C(=O)/C(=C/c3cccn3-c3ccccc3)C(=O)NC2=S)c1C`, the inhibition is 30% (inactive). For `Oc1cccc(/C=N/Nc2nc(-c3ccc(Br)cc3)cs2)c1`, the inhibition is 16% (inactive). With `O=[N+]([O-])c1ccc2nc3c([nH]c4ccccc43)c(N3CCOCC3)c2c1` the figure was 6% (inactive); with `O=C(O)c1cc(NS(=O)(=O)c2ccc(NCCCN3CCOCC3)c([N+](=O)[O-])c2)cc(C(=O)O)c1`, 4% (inactive). Next, `Cc1ccc(OCCCNC(C)(C)C)c(C)c1`: 10% (inactive); `Fc1ccc(Br)cc1SCCc1ccccn1`: 0% (inactive).

`CN(C)c1ccc(-c2c3cc(O)c(=O)cc-3oc3cc(O)c(O)cc23)cc1`: the inhibition was 63% (active). As to `O=C1c2ccccc2-c2onc3ccc(Oc4ccccc4)c1c23`, the inhibition was 2% (inactive). For the compound `CC(=O)C1=C(Nc2ccc(Br)cc2)CC(C)(O)C(C(C)=O)C1c1ccc([N+](=O)[O-])cc1` (stereo not given), the inhibition was 4% (inactive).

As for `COc1cccc(C(=O)Nc2ccc(-c3cnc(-c4ccc(NC(=O)c5cccc(OC)c5)cc4)nc3)cc2)c1`, the inhibition is 50% (active). With `O=C1S/C(=C/c2cccc(O)c2)C(=O)N1c1ccccc1` the figure was 24% (inactive); with `C=CCN1C(=O)/C(=C/c2cc(C)n(-c3ccc(C(=O)O)cc3C)c2C)C(=O)NC1=S`, 6% (inactive); with `CC(NC(=O)CN1C(=O)c2ccccc2C1=O)c1ccccc1` (stereo not given), 3% (inactive).

For the compound `CC(=O)c1ccc(NC(=S)NC(=O)c2ccc(Br)cc2)cc1`, the inhibition is 0% (inactive). Next, `O=C(O)c1ccc(/C=N/Nc2ccc([N+](=O)[O-])cc2)cc1`: 10% (inactive). Next, `CCOc1cc(C=O)cc(Cl)c1OCc1ccc([N+](=O)[O-])cc1`: 54% (active); `Cc1cc2nc(-c3ccc(NC(=O)/C=C/c4ccco4)cc3)oc2cc1C`: 57% (active); `CCOc1ccc(C(=O)NC(=S)Nc2ccc3oc(-c4cccnc4)nc3c2)cc1[N+](=O)[O-]`: 4% (inactive). With `COc1ccc(C)cc1NC(=O)COc1cccc2ccccc12` the figure was 21% (inactive); with `Cc1cccc(-c2nc3cc(NC(=O)c4sc5ccccc5c4Cl)ccc3o2)c1`, 37% (inactive). Turning to `Cc1ccc2[nH]c(=O)c(C(=O)/C=C/c3ccccc3Cl)c(-c3ccccc3)c2c1`, the inhibition is 55% (active).

In the case of `Cc1nnc(NC(=O)Cc2ccc(Br)cc2)s1`, the inhibition was 3% (inactive). With `O=C1NC(=O)C(=Cc2cccn2-c2ccc(Cl)cc2)C(=O)N1`, the inhibition is 57% (active).
